Records with an inconclusive call do not appear. Activity calls are given as the source filed them. Rule for the calls: active = hit-call score of the fitted dose curve at least 0.9, where 1 is the maximum; inconclusive = response in the unintended direction; inactive = score below 0.9.

For the experiment, the system named is Brachyury (BRA), TBXT (gene 6862). The experiment is described as follows: CCTE_Deisenroth_DEVTOX-GLR_Ecto_BRA: CCTE's DevTox GLR-Ecto Assay Evaluation of Brachyury (BRA) Protein Expression, Deisenroth Lab. As for the experimental part: CCTE_Deisenroth_DEVTOX-GLR_Ecto assay is a cell-based, multiplex-readout assay that uses RUES2-GLR, a human pluripotent cell line, with measurements taken at 48 hours after chemical dosing in a 384-well microplateCCTE_Deisenroth_DEVTOX-GLR_Ecto_BRA is 1 of 4 assay components calculated from the CCTE_Deisenroth_DEVTOX-GLR_Ecto assay and it measures an the percentage of cells in an mesoderm state. Using a type of inducible fluorescent protein reporter, gain-of-signal activity can be used to understand changes in gene expression with fluorescent microscopy. The percentage of BRA+ cells are determined by calculating the number of BRA+ cells divided by the cell count. To generalize the intended target to other relatable targets, this assay component is annotated to the transcription factor intended target family, where the subfamily is T-box protein.Data from the assay component CCTE_Deisenroth_DEVTOX-GLR_Ecto_BRA was analyzed as 1 assay endpoint. The endpoint is the percent BRA+ cell population minus the 0.2% DMSO control in the CCTE_Deisenroth_DEVTOX-GLR_Ecto assay. Furthermore, this assay endpoint can be referred to as a secondary readout, because this assay has produced multiple assay endpoints where this one serves as a measure of mesoderm differentiation.
All assay protocols are aligned to the DevTox GLR-Endo assay workflow (Gamble 2022). Cells are seeded into 384-well microplates for 24 hours prior to initiating differentiation in defined media for a total duration of 48 hours. A total of two chemical exposures are administered in 24-hour intervals during the 48-hour differentiation period. At the assay termination point, cells are fixed and stained with a fluorescent dye demarcating the nucleus. High-content imaging is used to acquire brightfield and fluorescent channel images across 5 fields per well. Cell identification and mean biomarker fluorescence intensities are calculated with image analysis software to determine the total cell counts for viability assessment and the biomarker expression frequency for each lineage-dependent assay. A typical experimental design tests a 10-point concentration series (1 nM - 200 uM) for 28 compounds in single technical replicate. Assay plate controls include non-differentiated pluripotent cells (baseline control), lineage-specific differentiated cells (differentiation control), and DMSO solvent exposed differentiated cells (solvent control). Experiments typically comprise a minimum of four experimental replicates (n=4).
As to `O=c1[nH]cc(F)c(=O)[nH]1`, the AC50 (in general, the midpoint of the concentration-response curve, whichever way the signal moves) was 1.95 µM (active).

As for `CC(C)(c1ccc(O)cc1)c1ccc(O)cc1`, the call was inactive.

Turning to `CC/C(=C(/CC)c1ccc(O)cc1)c1ccc(O)cc1`, the compound was called inactive.

In the case of `CN(Cc1cnc2nc(N)nc(N)c2n1)c1ccc(C(=O)N[C@@H](CCC(=O)O)C(=O)O)cc1`, the result was inactive.

As to `CCCC(CCC)C(=O)O`, the call was inactive.

On to `CC(=O)Nc1ccc(O)cc1`, for which the result was inactive.

On to `CC1(C)S[C@@H]2[C@H](NC(=O)Cc3ccccc3)C(=O)N2[C@H]1C(=O)O`, for which the compound was called inactive.

Turning to `O=C1NC(=O)C(c2ccccc2)(c2ccccc2)N1`, the compound was called inactive.

Consider `CS(=O)(=O)OCCCCOS(C)(=O)=O`, for which the outcome was inactive.

In the case of `CCN(CC)CCNC(=O)c1c(C)[nH]c(/C=C2\C(=O)Nc3ccc(F)cc32)c1C`, the AC50 is 1.12 µM (active).

As to `Nc1cccc2c1C(=O)N(C1CCC(=O)NC1=O)C2=O` (stereo not given), the AC50 is 39.1 µM (active).

Regarding `CC1=C(/C=C/C(C)=C/C=C/C(C)=C\C(=O)O)C(C)(C)CCC1`, the AC50 is 143 µM (active).

Consider `CC1=C(/C=C/C(C)=C/C=C/C(C)=C/C(=O)O)C(C)(C)CCC1`, for which the AC50 was 142 µM (active).

As to `Nc1nc2ncc(CNc3ccc(C(=O)N[C@@H](CCC(=O)O)C(=O)O)cc3)nc2c(=O)[nH]1`, the call was inactive.

Regarding `O=C1NS(=O)(=O)c2ccccc21`, the compound was called inactive.

Source of the values: PubChem BioAssay AID2284425 (EPA ToxCast).
